# ± gives the uncertainty stated by the source.
# System: HEK293T-Rex XBP1-RLuc
# Experiment: XBP1-RLuc splicing reporter activation, triplicate, relative to 500 nM thapsigargin (% of thapsigargin); higher = stronger IRE1/XBP1s reporter activation
# Conditions: 6.8 µM; 18 h; screen: confirmation
# Description: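 HEK293T-Rex cells stably expressing the ERSE-firefly luciferase (BiP promoter, ATF6-preferring) or XBP1-splicing Renilla luciferase (IRE1/XBP1s) reporter, 1536-well plates, compound at 6.8 µM for 18 hr at 37 °C; luminescence read […] and expressed as % activation = 100*(compound - median DMSO)/(median 500 nM thapsigargin - median DMSO). Primary screen was single-pass; confirmation screen in triplicate (mean ± SD).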
row,Structure (SMILES),XBP1-RLuc splicing reporter activation
1,CCCCNNC(=O)c1ccc(Br)cc1,9.12 ± 0.67
2,CCOc1cccc(C(=O)Nc2ccc(-c3nc4ccc(C(=O)c5ccccc5)cc4[nH]3)cc2)c1,94 ± 5
3,O=C(N/N=C/c1ccc(Cl)cc1Cl)c1ccc(O)c(O)c1,10.6 ± 0.64
4,O=[N+]([O-])c1ccccc1NC(=S)N/N=C/c1ccc(O)c(O)c1,8.61 ± 0.81
5,CCOc1ccc2nc(NC(=O)c3ccn(C)n3)sc2c1,-1.23 ± 2
6,Oc1ccccc1/C=N\Nc1nc2ccccc2o1,19.1 ± 1.9
7,Cc1ccc2nc(/C(C#N)=C/c3ccc(O)c(O)c3)[nH]c2c1,16.5 ± 0.47
8,N/C(=N\N=C\c1ccc(O)c(O)c1)c1nonc1N,19.5 ± 0.38
9,Cc1ccc(O)c(NC(=O)CCc2ccccc2)c1,17.5 ± 1.9
10,C=CCNC(=O)c1cc(-c2ccccc2)on1,5.5 ± 0.76
11,CCc1ccc(NC(=O)/C=C/c2ccco2)cc1,4.88 ± 0.83
12,Cc1ccc(O)c(-c2cc(-c3ccc(F)cc3)n[nH]2)c1,3.17 ± 2.6
13,Cc1ccc(Nc2nc(N)c3ccccc3n2)cc1Cl,8.06 ± 2.4
14,COc1cccc(C(=O)/C=C/Nc2cc(C)ccc2O)c1,10.2 ± 0.47
15,COc1cccc(-c2cc(C(=O)Nc3cc(C)ccc3O)no2)c1,12.6 ± 4.8
16,Oc1ccc(/C=N/Nc2cccc3cccnc23)cc1O,17.3 ± 2.3
17,Cc1ccc2nc(/C(C#N)=C/c3ccc(O)cc3)[nH]c2c1,13.8 ± 1.6
18,C=CCNC(=O)c1sc2nc3cc(C)c(C)cc3cc2c1N,-0.518 ± 1.4
19,CN(C)c1ccc(-c2nc3ccc(N)cc3[nH]2)cc1,13.4 ± 0.35
20,CN(C)c1ccc(/C=C/C(=O)NC(=O)c2ccccc2OC(=O)c2ccccc2)cc1,0.481 ± 0.46

row,Structure (SMILES),XBP1-RLuc splicing reporter activation
1,CC(C)NC(=O)c1cc(-c2ccc(O)cc2)on1,18.5 ± 1.6
2,CCOc1cc(C2C(C(=O)OC3CCCCC3)=C(C)NC3=C2C(=O)CC(c2ccc(OC)cc2)C3)cc(Br)c1O (stereo not given),18.5 ± 2.8
3,CC(=Nc1ccc(O)cc1)c1sc2ccccc2c1O,15.7 ± 4.1
4,Cc1ccc(O)c(NC(=O)c2cc(C(C)C)on2)c1,12.7 ± 0.5
5,CCOc1ccc(NC(=O)c2ccc3c(c2)OCO3)c([N+](=O)[O-])c1,-0.432 ± 2.4
6,Cc1ccc(O)c(-c2cc(-c3cccs3)[nH]n2)c1,7.79 ± 0.86
7,CN(C)c1ccc(/C=C(/C#N)C(=O)Nc2ccc(O)cc2)cc1,22.2 ± 0.63
8,CCc1nc2sc(C(=O)c3ccccc3)c(N)c2cc1C,2.72 ± 1.5
9,Cc1ccc2nc(NC(=O)c3cccc4ccccc34)sc2c1,4.94 ± 1.5
10,COc1ccc2c(Cl)c(C(=O)Nc3ccccc3C(N)=O)sc2c1,4.82 ± 1.1
11,CC(C)CNC(=O)c1cc(-c2ccc(F)cc2)no1,4.97 ± 1.2
12,O=C(/C=C/c1ccco1)Nc1ccc(Br)cc1Cl,-0.469 ± 0.9
13,COc1cccc(/C=N/NC(=O)c2ccc(NC(=O)c3ccc(C)cc3)cc2)c1O,86.3 ± 12
14,N#Cc1ccc(-c2cccs2)nc1SCc1ccccn1,0.766 ± 2.5
15,COC(=O)c1c(NC(=O)CCl)sc(C(=O)Nc2cccc([N+](=O)[O-])c2)c1C,12.1 ± 0.46
16,COc1ccc(/C=C/c2ccc3cccc(OC(C)=O)c3n2)cc1OC(C)=O,6.25 ± 0.81
17,O=C(COC(=O)c1cc(O)c(O)c(O)c1)Nc1ccc(Br)cc1F,20.18 ± 0.15
18,COc1ccccc1-c1cc(C(=O)Nc2cc(C)ccc2O)no1,7.78 ± 1.3
19,O=C(N/N=C/c1cccc2ccccc12)c1ccc2c(c1)OCO2,5.9 ± 3.2
20,Oc1cccc(Nc2nc(-c3ccc(O)c(O)c3)cs2)c1,17.5 ± 0.67
